The record followed here is PubChem BioAssay AID1220 (Sanford-Burnham Center for Chemical Genomics, 2008).

The structures appear in SMILES notation. Among all 190,000 compounds or so, about 1,300 (0.68%) were called active. Rule as the data show it: active = inhibition above about 50%; inactive = the rest. Shown is part of a subset that was picked to be rich in actives.

For orientation: inhibition means the relative decrease from the control value, in per cent.

In this assay the target is Mannose-6-phosphate isomerase (Homo sapiens) (UniProt P34949). The assay can be described thus: human PMI inhibitors, high substrate, primary screen, biochemical, fluorescence intensity, high mannose 6-phosphate (AID 1220). The conditions noted are these: recombinant PMI enzyme, coupled fluorescence intensity; at 20 µM; hits give high values.
Sequence of Mannose-6-phosphate isomerase (Homo sapiens) (P34949 whole entry, looked up): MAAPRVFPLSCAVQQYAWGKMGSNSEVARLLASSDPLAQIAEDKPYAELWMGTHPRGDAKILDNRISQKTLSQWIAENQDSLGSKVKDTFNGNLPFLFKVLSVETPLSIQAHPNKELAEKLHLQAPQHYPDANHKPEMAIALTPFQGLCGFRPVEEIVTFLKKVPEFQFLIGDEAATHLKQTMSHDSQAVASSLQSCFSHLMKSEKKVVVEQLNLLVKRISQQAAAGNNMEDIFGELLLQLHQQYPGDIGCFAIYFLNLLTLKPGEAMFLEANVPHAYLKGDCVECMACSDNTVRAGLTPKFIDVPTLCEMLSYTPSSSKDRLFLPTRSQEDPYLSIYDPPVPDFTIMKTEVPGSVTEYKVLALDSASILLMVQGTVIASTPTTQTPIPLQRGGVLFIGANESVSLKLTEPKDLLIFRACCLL
Consider `Cc1ccccc1/C=N\NC(=O)c1ccccc1-n1cccc1`, for which the inhibition was 15.6% (inactive). In the case of `O=C(C1=C[C@H](c2csc3ccccc23)C[C@H](OCCCCO)O1)N1CCN(Cc2ccccc2)CC1`, the inhibition is 22.9% (inactive).

Take `Cc1ccc(C(=O)c2c[nH]cc2-c2ccccc2)cc1`: the inhibition was 4.1% (inactive). For `CCN(CC)c1ccc(/C=C2/SC(=O)N(C(C)C)C2=O)o1` the value was 51.9% (active); for `Cc1ccc(N/C=C2\CCCCC2=O)c(C)c1`, -0.6% (inactive). As for `C#CCOCCOCCOCCNc1nc(N2CCN(C(=O)[C@H](C)n3cc(CCCN=C(N)N)nn3)CC2)nc(N2CCN(C(=O)[C@H](Cc3ccc(O)cc3)n3cc(CCO)nn3)CC2)n1`, the figure is -38% (inactive). As for `COc1cc(CNCCO)cc(Br)c1OCc1ccccc1`, the figure is 1.8% (inactive).

On to `CCCNC(=S)Nc1ccc2nc(-c3ccccn3)c(-c3ccccn3)nc2c1`, for which the inhibition is -9.4% (inactive).

With `C=CCn1c(C(C)NC(=O)c2ccccc2C)n[nH]c1=S` (centres undefined), the inhibition was 2.2% (inactive). For the compound `CCOC(=O)C1(C)C=C(Nc2ccc(O)cc2)C(=O)N1c1ccc(O)cc1` (centres undefined), the inhibition was 58.5% (active). As for `CCN(CC)Cc1cc(O)c(CN(CC)CC)cc1O`, the figure is 54.7% (active); as for `CC(C)N1CC=C2C(C#N)=C(N)C(C#N)(C#N)C(c3ccccc3)C2C1` (centres undefined), 20.5% (inactive). As for `Cc1ccc(C(=O)Nc2ccc(C(=O)N3CCCCC3C)cc2)cc1` (centres undefined), the figure is 1% (inactive). For `Nc1ccc2oc(C3CCCCC3)nc2c1`, the inhibition is 64% (active).

As to `COc1ccccc1N1CCN(C(=O)c2ccc3c(Cl)c4c(nc3c2)CCCC4)CC1`, the inhibition is 14.1% (inactive). For `Cc1cc(C)nc(NC(=O)c2csnn2)c1`, the inhibition is -2.9% (inactive). For `COC(=O)c1cc(S(=O)(=O)n2nc(C)c(Br)c2C)c(Cl)cc1Cl` the value was -5% (inactive); for `COc1ccc(Cn2nnnc2C(c2ccc3ncccc3c2)N2CCN(C3CCCCC3)CC2)cc1` (centres undefined), -3.1% (inactive); for `Cc1ccc(OCC(=O)N/N=C\c2c(C)[nH]n(-c3ccccc3)c2=O)c([N+](=O)[O-])c1`, -3.5% (inactive). As for `CCOCCCNC(=S)Nc1cc(OCC)c(NC(=O)c2ccco2)cc1OCC`, the figure is 44.5% (inactive); as for `C=CCc1cccc(C=Nc2cc(Br)ccc2O)c1O`, 57% (active). As for `CCCN=Cc1c(CCC)[nH]n(-c2nc3ccccc3s2)c1=O`, the figure is 4.7% (inactive).

Consider `O=C(Oc1ccc(NC2=C(Cl)C(=O)c3ccccc3C2=O)cc1)c1ccc([N+](=O)[O-])cc1`, for which the inhibition was 32.9% (inactive). As for `CCCCCCNC(=O)Nc1ccccc1`, the figure is 0.8% (inactive); as for `COc1cc(NCCC(=O)c2cccs2)c(OC)cc1Cl`, 51.4% (active). Turning to `CCc1cccc(NC(=O)c2snc3c(=O)[nH]cnc23)c1`, the inhibition is 7.2% (inactive). For `COc1cc(OCC(N)=O)cc(OC)c1OC`, the inhibition is 7.1% (inactive). For `COc1cccc(C2CC(=O)N3CN(c4cccc(Cl)c4C)CSC3=C2C#N)c1OC` (centres undefined) the value was 0.2% (inactive); for `COc1ccc(N2CCN(/C(=N\S(=O)(=O)c3ccc(C)cc3)Nc3nc(C)cc(C)n3)CC2)cc1`, -1.1% (inactive); for `CCCOc1ccc(N2C(=O)CC(N3CCC(O)(c4cccc(C(F)(F)F)c4)CC3)C2=O)cc1` (centres undefined), 7.5% (inactive). Turning to `COc1ccc(-c2[nH]ncc2CNCC(C)(C)N2CCOCC2)cc1F`, the inhibition was 8.1% (inactive). For the compound `O=C(NNc1cc(N2CCOCC2)nc(N2CCOCC2)n1)c1ccc([N+](=O)[O-])cc1`, the inhibition is 56.3% (active). As for `COc1ccc(OC)c(-c2csc(NC(=O)c3ccc(OCC4CCCO4)cc3)n2)c1` (centres undefined), the figure is 104% (active); as for `COc1ccc(NC(=O)c2ccccc2NC(=O)CSc2ccccc2)cc1`, 2.1% (inactive); as for `CCN(CC)c1ccc(C=Nc2ccc(C)cc2)c(O)c1`, 57% (active). As for `O=C(CSc1nc2ccccc2n1CC(=O)N1CCCC1)NCc1ccc2c(c1)OCO2`, the inhibition is -0.8% (inactive). As for `CC(C)C(=O)N(Cc1ccc(F)cc1)Cc1nc2ccccc2c(=O)[nH]1`, the figure is 4.6% (inactive); as for `C=CCSc1nc2sc3c(c2c(=O)n1CC=C)CCc1ccccc1-3`, 33.5% (inactive). Turning to `CC1CCN(S(=O)(=O)c2ccc3c(c2)oc(=O)n3CC(=O)N2CCc3ccccc3C2)CC1`, the inhibition was -7.5% (inactive). For the compound `CC1CN(c2nc3ccccc3cc2-c2ccccc2)CC(C)O1` (centres undefined), the inhibition was 5.7% (inactive). For `Cc1c(C)c2ccc(OS(C)(=O)=O)c(C)c2oc1=O`, the inhibition is -10.6% (inactive). As for `COCc1c(C#N)c(NCCc2ccc(F)cc2)nc(C)c1[N+](=O)[O-]`, the figure is 9.3% (inactive).

Regarding `Cc1ccc(NCCC(=O)c2cccc([N+](=O)[O-])c2)cc1`, the inhibition was 39.2% (inactive). For `COc1cc(/C=C(\C#N)C(=O)c2c[nH]c3ccccc23)cc(OC)c1O` the value was 70% (active); for `CCOC(=O)c1ccc(NC(=O)c2n[nH]c(=O)c3ccccc23)cc1`, -0.1% (inactive); for `Oc1cccc(C(Nc2nccs2)c2ccc3cccnc3c2O)c1` (centres undefined), 57.6% (active).

Take `O=C(CCCN1C(=O)c2ccccc2C1=O)Nc1c2c(nc3c1CCC3)CCC2`: the inhibition is -20.1% (inactive). `Cc1cc(Nc2c(C#N)c(N)nn2C)ccc1F`: the inhibition is 0.7% (inactive). For `Cc1ccc(N(C(=O)C2CCCO2)C2C=CS(=O)(=O)C2)cc1Cl` (centres undefined) the value was 0.2% (inactive); for `Cc1ccc(S(=O)(=O)NCc2nc3ccccc3[nH]2)cc1`, 5% (inactive).

For `Nc1ccc2ncccc2c1N`, the inhibition was 49.6% (inactive).

On to `COc1cc(-c2ccc(NC(=O)CN3CCC(C)CC3)c(OC)c2)ccc1NC(=O)CN1CCC(C)CC1`, for which the inhibition is 21% (inactive).

In the case of `COc1ccc(N=CC2=C(O)c3ccccc3C2=O)cc1`, the inhibition is 5.6% (inactive). In the case of `O=[N+]([O-])c1ccc(-c2ccc(C=Nc3cccc4ccccc34)o2)cc1`, the inhibition is 70% (active). As for `CCCC(=O)NC(c1ccc(OC)c(OC)c1)c1c(O)ccc2ccccc12` (centres undefined), the figure is 23.2% (inactive); as for `Cc1ccc(/C=c2/sc3n(c2=O)CCCN=3)o1`, -24.9% (inactive).

`S=C(Nc1ccc(Cl)c(Cl)c1)N1CCOCC1`: the inhibition is 10.9% (inactive).

For `COc1ccc(-c2nnc3ccc(SCC(=O)N4CCOCC4)nn23)cc1`, the inhibition is -2.8% (inactive). For `CCn1ncc(NC(=S)Nc2ccc3c(c2)OCO3)c1C(N)=O`, the inhibition is 57.3% (active). `c1ccc(N2CCN(c3cnc4ccccc4n3)CC2)cc1`: the inhibition is 5% (inactive). In the case of `COn1c(C)c(C(C)=O)c2c3no[n+]([O-])c3ccc21`, the inhibition was 8.2% (inactive).

As to `O=C(COC(=O)CCc1ccccc1)Nc1cc(S(=O)(=O)N2CCOCC2)ccc1N1CCCC1`, the inhibition is 7.1% (inactive). As for `COc1cccc(CNC(=O)c2nnn(-c3ccc(OC(F)(F)F)cc3)c2N)c1`, the figure is -5.4% (inactive); as for `O=C1NC(=S)S/C1=C/c1ccc(N2CCOCC2)o1`, -14% (inactive); as for `COc1cc(C2C(C#N)=C(N)Oc3c2ccc2ccccc32)ccc1OCC(=O)Nc1ccc(C)cc1` (centres undefined), 24.1% (inactive). As for `CCCc1cc(=O)oc2c(C)c3occ(C)c3cc12`, the figure is 2.8% (inactive); as for `O=C(Cn1nc(-c2ccccc2)ccc1=O)Nc1cccc(NC(=O)c2ccccn2)c1`, -11.7% (inactive); as for `O=C(COc1cccnc1[N+](=O)[O-])NCc1ccco1`, 65.7% (active). For `O=Cc1ccc2noc(-c3ccc(F)cc3)c2c1` the value was -86.8% (inactive); for `COc1ccc(CNCc2ccco2)cc1OCc1ccccc1`, 10.6% (inactive); for `CCOc1cc(N2CCOCC2)c(OCC)cc1NC(C)C(=O)N1CCN(CC)CC1` (centres undefined), 57.1% (active). In the case of `O=C1c2ccccc2C(=O)N1CCSc1ncn[nH]1`, the inhibition was -12% (inactive). For `COc1cc(N2CCCC2)c(OC)cc1/C=C1/NC(=S)NC1=O` the value was 27.9% (inactive); for `COc1ccc2[nH]c(=O)c(CN(Cc3cccs3)C(=S)Nc3cccc(C)c3)cc2c1`, 5% (inactive). `COc1ccc(C=C(c2nc3ccccc3s2)c2nc3ccccc3s2)cc1O`: the inhibition was 31.1% (inactive). Consider `CC(=O)Nc1ccc(S(=O)(=O)Nc2c(C)n(C)n(-c3ccccc3)c2=O)cc1`, for which the inhibition is 4.8% (inactive). Turning to `COC(=O)C1=C(C)N(Cc2ccc(C)cc2)C(=O)/C1=C\c1ccc(O)c(OC)c1`, the inhibition was 58.7% (active). `CCCCCN1C=CC(=C2C(=O)c3ccccc3C2=O)C=C1`: the inhibition was -2.8% (inactive). As for `CCOc1ccccc1N1CCN(CC(=O)Nc2nnc(CC)s2)CC1`, the figure is -13% (inactive). As for `COc1ccc(OC)c(-c2nc3cc4ccccc4cc3nc2-c2ccccc2)c1`, the figure is 10.1% (inactive); as for `O=C(CCNc1ccc(Br)cc1)c1cccc([N+](=O)[O-])c1`, 40.5% (inactive).

Take `COc1ccc(N2CCN(c3nc4ccc(C)cn4c(=O)c3C=O)CC2)cc1`: the inhibition was 56.9% (active). For `O=C(CCN1C(=O)COc2ccccc21)NCCC1=CCCCC1` the value was 19.9% (inactive). As for `CC(C)Oc1ccc(C(CC(=O)O)n2cnnn2)cc1` (centres undefined), the figure is 2% (inactive); as for `CCOc1ccc(S(=O)(=O)N2CCN(c3ccccc3F)CC2)c2cccnc12`, 27% (inactive); as for `Cc1nc(SCC2(C)CC2(Cl)Cl)n[nH]1` (centres undefined), -3.1% (inactive).

As to `Cc1cc(C(F)(F)F)nn1C(=O)c1cccnc1Cl`, the inhibition was 6.5% (inactive).

For the compound `COc1cc(CN2CCC(C(=O)NC3CCCC3)CC2)ccc1O`, the inhibition was 3.5% (inactive).

`Cc1cccc(N2CCN(S(=O)(=O)c3cccc4nonc34)CC2C)c1` (centres undefined): the inhibition is 26.5% (inactive). For `Oc1ccc2oc3c(c2c1/C=N/n1cnnc1)CCCC3` the value was 9.3% (inactive); for `COc1ccc(-c2cc(CNC(=O)CN3CCN(C)CC3)on2)cc1`, 20.4% (inactive).

As to `C=CCc1cccc(/C=N/c2ncccc2O)c1O`, the inhibition was 34.3% (inactive). As for `Cc1ccc(C2NC(=O)NC(O)(C(F)(F)F)C2C(=O)c2ccccc2)o1` (centres undefined), the figure is -19.5% (inactive); as for `Nc1n[nH]c(-c2ccccc2[N+](=O)[O-])n1`, -2.3% (inactive).
